From PubChem BioAssay
Only some compounds are listed: those with a hit (about 9.5% of all), similar ones and a draw of the others.
ALDH1A1 block: inhibitors of human aldehyde dehydrogenase 1A1. P00352. Purified ALDH1A1, NADH fluorescence, propionaldehyde substrate. Potency, µM (titrated, usually from 75.3 µM), for the others: at the highest dose activity, negative = inhibition, hits mostly inhibitors. actives 7.3% (n = 220,000). AID 1030; active = well fitted inhibition curve with a large enough effect, not every such curve was filed as active; inconclusive = small, poorly fitted or top-dose-only effect, or another doubt; inactive = no such curve, though single readings can be large or run the other way;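 also: plate controls were no enzyme wells and a reference inhibitor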
Tau ThT inhib: blocks human tau fibril formation measured by thioflavin T. AID 1460. Potency, µM (doses to about 57.4 µM), for inactives: top-dose activity, negative = inhibition, most hits filed as inhibitors. P10636. recombinant tau K18 P301L, heparin-induced fibrillization, ThT fluorescence. actives 2.1% (n = 270,000); also: nearly all actives have a fitted effect of over 55% in size
Target sequence (P10636 561-689 P618L limits assumed): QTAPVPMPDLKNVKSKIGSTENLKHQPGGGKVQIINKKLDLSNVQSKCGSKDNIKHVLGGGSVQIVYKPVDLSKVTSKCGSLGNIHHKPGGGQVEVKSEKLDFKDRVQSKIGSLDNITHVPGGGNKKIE
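Heparin-induced (20 uM) aggregation of recombinant human K18 P301L tau, 15 uM unlabeled with 0.24 uM labeled, pH 7 acetate buffer, 6 hr at 37 C with compound. Fibrils quantified by 30 uM ThT fluorescence after 1 hr ambient incubation.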
HPGD block: blocks human HPGD enzyme activity; P15428; purified HPGD, NADH fluorescence kinetic, PGE2 substrate; Potency, µM, without a hit: top-dose activity change, negative = inhibition, most hits filed as inhibitors; actives 4.3% (n = 150,000); AID 894; active = well fitted inhibition curve with a large enough effect, not every such curve was filed as active; inconclusive = small, poorly fitted or top-dose-only effect, or another doubt; inactive = no such curve, though single readings can be large or run the other way
Target sequence (P15428 whole entry, looked up): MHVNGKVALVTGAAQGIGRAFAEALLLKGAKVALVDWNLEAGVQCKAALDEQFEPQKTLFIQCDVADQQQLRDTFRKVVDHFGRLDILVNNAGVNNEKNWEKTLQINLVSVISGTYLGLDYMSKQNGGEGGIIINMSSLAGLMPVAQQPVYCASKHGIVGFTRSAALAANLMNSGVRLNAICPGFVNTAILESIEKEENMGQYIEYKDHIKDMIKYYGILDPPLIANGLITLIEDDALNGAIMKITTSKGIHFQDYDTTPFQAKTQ
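NADH formation kinetics: reaction with 30 uM PGE2 and 1 mM NAD+ (final), 20 nM enzyme, Tris-HCl pH 8 with Tween 20, after 15 min compound preincubation at room temperature. Fluorescence change, last versus first of five reads.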
Tau fibril FP: blocks human tau fibril formation measured by polarization | AID 1468 | actives 0.39% (n = 280,000) | K18 P301L tau heparin fibrillization, Alexa594 FP, 6 h | Potency, µM (titrated, usually from 57.7 µM), without a hit: top-dose activity, negative = inhibition, usual class: inhibitors | P10636; also: nearly all actives have a fitted effect of over 55% in size
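Heparin (20 uM) drove fibril formation of recombinant tau K18 P301L, 15 uM unlabeled with 0.24 uM Alexa 594 label, for 6 hr at 37 C in 100 mM sodium acetate pH 7. Fluorescence polarization (555/632 nm) read 1 hr after 30 uM ThT.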
Tau fluor counter: counter-screen for tau fibril formation inhibitors; tau K18 P301L (four-repeat tau fragment) Alexa594 fluorescence, heparin fibrillization; Potency, µM (doses to about 57.7 µM), inactives show at the highest dose activity change, negative = decrease; actives 0.93% (n = 280,000); also: nearly all actives have a fitted effect of over 55% in size
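Human K18 P301L tau (15 uM unlabeled plus 0.24 uM Alexa 594-labeled, final) in 100 mM sodium acetate pH 7 was mixed with compound and 20 uM heparin and incubated 6 hr at 37 C.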
NPSR antag: neuropeptide S receptor (human) antagonism, cAMP; AID 1461; CHO-NPSR cells, cAMP TR-FRET, antagonist mode; Q6W5P4; actives 1% (n = 220,000); Potency, µM (series often up to 38.3 µM), for inactives: at the highest dose activity change, negative = inhibition, actives largely listed as inhibitors; also: nearly all actives have a fitted effect of over 50% in size
Active calls of the source: *; u = inconclusive; x = no result shown; ! = not confirmed by another sample; [ ] = remark or other dose. Unless noted, calls follow the shape of the dose curve; as a rule, active = well fitted curve in the direction sought with a large enough effect; inconclusive = small, poorly fitted or top-dose-only effect, or another doubt; inactive = no such curve, though single readings can be large; an effect the other way counts as inactive or inconclusive. Unless noted, % is scaled to controls: 0 for no effect and ±100 for the full control effect; potency is read from the fitted curve at half-maximal effect.

SMILES	ALDH1A1 block	Tau ThT inhib	HPGD block	Tau fibril FP	Tau fluor counter	NPSR antag
CN(C)CCNC(=O)c1ccc(-n2c(-c3ccccc3)cc3c2CCCC3)cc1	x	u	x	-22.3%	-24.1%	x
CC(C)Cn1c(=O)c2sccc2n2c(CCCC(=O)N3CCN(c4ccc(F)cc4)CC3)nnc12	x	-9.7%	x	7.3%	-17.5%	x
Cc1ccc(Cl)cc1N1CCN(C(=O)c2c(C)oc3ncnc(N4CCCCC4)c23)CC1	x	u	x	u	-14.8%	x
CN(C)/C=N/c1nc(-c2ccc3c(c2)OCO3)cs1	u	-11.7%	x	-3.1%	-11.3%	-7.4%
O=C(c1ccc(-c2nnc(Nc3ccccc3)c3ccccc23)cc1)N1C[C@H]2C[C@H](C1)c1cccc(=O)n1C2	13.0%	-4.2%	31.6µM*	-14.8%	-15.3%	-13.5%[46.1 µM]
Clc1ccccc1-c1nccc(NCc2cccs2)n1	14.1µM*	x	x	x	x	x
O=C(c1cc(C(F)(F)F)cc(C(F)(F)F)c1)N1CCC2(CCCN(Cc3nccs3)C2)CC1	1.7%	x	-5.8%	x	x	x
COc1cccc(Nc2nnc(SCN3C(=O)c4ccccc4C3=O)s2)c1	u	-0.3%	-9.2%	-14.3%	u	5.7%
O=C(CSc1nc2ccccc2o1)N/N=C/c1ccc(C(=O)O)cc1	x	x	x	1.3%[0.0958 µM]	11.0%[0.0958 µM]	9.6%
CCCn1cnc2cc(NCc3ccccc3OCC)ccc21	x	u	x	1.7%	-17.4%	x
COc1ccc(CCNC(=O)CSc2ccc(-c3ccco3)nn2)cc1	3.16µM*	u	x	-7.0%	-15.3%	-3.4%
ClC(Cl)(c1nnnn1-c1ccccc1)c1nnnn1-c1ccccc1	1.12µM*	11.2µM*	3.16µM*	31.6µM*	-14.4%	-3.4%
COc1ccc(CCNc2c([N+](=O)[O-])c(=O)oc3ccccc23)cc1OC	-0.2%	-6.7%	15.8µM*	1.8%	-7.3%	-11.1%[46.1 µM]
O=[N+]([O-])c1cc(-c2nnc(N3CCOCC3)c3ccccc23)ccc1N1CCOCC1	10µM*	u	x	-0.5%	-12.9%	8.5%
O=C(Nc1ccccc1)N1CC[C@@]2(CCCN(C(=O)c3ccco3)C2)C1	u	x	-6.4%	x	x	x
COC(=O)c1c(C)c2c(c(C)c1O)OC(=O)c1c(C)c(Cl)c(O)c(Cl)c1O2	7.6%	-20.3%	7.08µM*!	-1.1%	-13.5%	x
Cn1c(=O)cc(OCCCC(=O)N2CCCCC2)c2ccccc21	-4.5%	-5.9%	7.08µM*	3.2%	-1.4%	3.0%[46.1 µM]
O=C(CSCc1ccc([N+](=O)[O-])cc1)NN=C1CCCCCC1	5.01µM*	5.9%	-0.3%	-2.0%	2.9%	-0.3%
CC1=C(C#N)C2(O)C(=O)c3ccccc3C2(O)N1 (stereo unspecified)	u	-16.2%	x	-6.9%	-1.4%	4.8%
CC(NC(=O)c1sc2cc([N+](=O)[O-])ccc2c1Cl)C(C)(C)C (stereo unspecified)	0.562µM*	22.4µM*	x	u	-26.4%	-26.0%[46.1 µM]
COc1ccccc1C(=O)NCc1ccc2c(c1)OCO2	-1.1%	-5.2%	14.1µM*	-1.0%	1.1%	-21.8%[46.1 µM]
Clc1ccc(OCCCn2cncn2)cc1Cl	11.2µM*	4.7%	-6.7%	4.2%	-6.2%	16.4%[46.1 µM]
CCOc1cc(C(=O)N2CCN(c3ccc(C(C)=O)cc3)CC2)cc(OCC)c1OCC	-13.0%	-9.9%	-8.6%	-1.2%	-5.5%	-23.1%[46.1 µM]
COCCn1c(SCC(=O)N2CCCc3ccccc32)nc2ccccc2c1=O	25.1µM*	u	-6.9%	1.6%	-11.0%	u
O=C(Nc1nnc(-c2ccccc2Cl)o1)c1cccnc1	13.1%	13.4%	-8.7%	6.3%	7.1%	-11.9%[46.1 µM]
